What all share (test): PBM; 200 nM protein, PBS
Common to all, as to settings: dsDNA, one strand shown

Assay [1] concerns the target T1, NKX2-4 (Homo sapiens, UniProt Q9H2Z4 175-261, P217L).
T1 sequence: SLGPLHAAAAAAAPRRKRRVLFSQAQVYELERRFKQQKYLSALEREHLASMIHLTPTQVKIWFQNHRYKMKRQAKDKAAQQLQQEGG

For assay [2], the target named is T2, NKX2-4 (Homo sapiens, UniProt Q9H2Z4 175-261, T231S).
T2 sequence: T1 sequence with L43P, T57S

The target in assay [3] is T3, PAX4 (Homo sapiens, UniProt O43316 9-242, R200K).
T3 sequence: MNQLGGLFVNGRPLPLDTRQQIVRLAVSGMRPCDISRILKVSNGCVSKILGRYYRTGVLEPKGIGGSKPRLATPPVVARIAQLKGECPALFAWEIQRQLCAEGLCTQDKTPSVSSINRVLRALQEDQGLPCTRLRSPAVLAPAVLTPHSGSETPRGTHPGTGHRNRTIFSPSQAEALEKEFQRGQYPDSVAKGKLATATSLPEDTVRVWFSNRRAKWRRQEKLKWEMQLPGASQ

In assay [4] the target is T4, PAX4 (Homo sapiens, UniProt O43316 9-242).
T4 sequence: T3 sequence with K192R

Assay [5] concerns the target T5, NKX2-4 (Homo sapiens, UniProt Q9H2Z4 175-261).
T5 sequence: T1 sequence with L43P

For assay [6], the target named is HOXB6 (Homo sapiens, UniProt P17509 132-218, K202E).
The target of assay [7] is HOXA2 (Homo sapiens, UniProt O43364 129-215, R185T).
For assay [8], the target named is ALX3 (Homo sapiens, UniProt O95076 139-225, N203Q).
Assay [9] deals with T6, PAX4 (Homo sapiens, UniProt O43316 9-242, R200Q).
T6 sequence: T3 sequence with K192Q

In assay [10] the target is HOXA2 (Homo sapiens, UniProt O43364 129-215, R185K).
The target in assay [11] is T7, PAX4 (Homo sapiens, UniProt O43316 9-242, F177V).
T7 sequence: T3 sequence with F169V, K192R

For assay [12], the target named is ALX3 (Homo sapiens, UniProt O95076 139-225).
Assay [13] addresses T8, NKX2-4 (Homo sapiens, UniProt Q9H2Z4 175-261, R246Q).
T8 sequence: T1 sequence with L43P, R72Q

The target in assay [14] is T9, PAX4 (Homo sapiens, UniProt O43316 9-242, F177Y).
T9 sequence: T3 sequence with F169Y, K192R

For assay [15], the target named is PROP1 (Homo sapiens, UniProt O75360 56-141).
For assay [16], the target named is PROP1 (Homo sapiens, UniProt O75360 56-141, R99H).
Assay [17] deals with ALX3 (Homo sapiens, UniProt O95076 139-225, L168Q).
Assay [18] deals with ALX3 (Homo sapiens, UniProt O95076 139-225, L168V).
Assay [19] has as its target PROP1 (Homo sapiens, UniProt O75360 56-141, F88S).
In assay [20] the target is T10, PAX4 (Homo sapiens, UniProt O43316 9-242, R227W).
T10 sequence: T3 sequence with K192R, R219W

In assay [21] the target is HOXA2 (Homo sapiens, UniProt O43364 129-215, Y150S).
Assay [22] concerns the target ALX3 (Homo sapiens, UniProt O95076 139-225, N203S).
Assay [23] addresses HOXA2 (Homo sapiens, UniProt O43364 129-215).
Assay [24] concerns the target HOXB6 (Homo sapiens, UniProt P17509 132-218).
Assay [25] has as its target PRRX1 (Homo sapiens, UniProt P54821 80-166, F113S).
The target of assay [26] is PRRX1 (Homo sapiens, UniProt P54821 80-166).
For assay [27], the target named is HOXD13 (Homo sapiens, UniProt P35453 263-343, T313R).
In assay [28] the target is HOXD13 (Homo sapiens, UniProt P35453 263-343).
In assay [29] the target is HOXD13 (Homo sapiens, UniProt P35453 263-343, T313A).
Assay [30] deals with T11, NKX2-6 (Homo sapiens, UniProt A6NCS4 118-204, R150C).
T11 sequence: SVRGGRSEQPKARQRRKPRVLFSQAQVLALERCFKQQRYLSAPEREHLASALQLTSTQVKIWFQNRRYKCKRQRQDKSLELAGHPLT

Assay [31] deals with T12, NKX2-6 (Homo sapiens, UniProt A6NCS4 118-204).
T12 sequence: T11 sequence with C33R

For assay [32], the target named is T13, NKX2-6 (Homo sapiens, UniProt A6NCS4 118-204, F151L).
T13 sequence: T11 sequence with C33R, F34L

Assay [33] has as its target MSX2 (Homo sapiens, UniProt P35548 130-214, R199I).
Assay [34] has as its target MSX2 (Homo sapiens, UniProt P35548 130-214).
In assay [35] the target is MSX2 (Homo sapiens, UniProt P35548 130-214, F161Y).

This note sets out measurements from paper PMC11006913.

Substitutions are numbered along the chain they refer to.

PROP1 (Homo sapiens, UniProt O75360 56-141, F88S), sequence (O75360 56-141 F88S): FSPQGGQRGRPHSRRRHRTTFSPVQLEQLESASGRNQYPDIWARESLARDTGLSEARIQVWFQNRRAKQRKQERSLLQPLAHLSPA
PROP1 (Homo sapiens, UniProt O75360 56-141, R99H), sequence (O75360 56-141 R99H): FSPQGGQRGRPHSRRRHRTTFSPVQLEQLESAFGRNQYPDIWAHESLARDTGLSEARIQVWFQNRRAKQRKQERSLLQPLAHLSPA
PROP1 (Homo sapiens, UniProt O75360 56-141), sequence (O75360 56-141): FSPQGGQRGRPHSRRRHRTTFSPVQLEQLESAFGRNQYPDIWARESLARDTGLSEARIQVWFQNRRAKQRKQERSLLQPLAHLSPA
HOXA2 (Homo sapiens, UniProt O43364 129-215, R185T), sequence (O43364 129-215 R185T): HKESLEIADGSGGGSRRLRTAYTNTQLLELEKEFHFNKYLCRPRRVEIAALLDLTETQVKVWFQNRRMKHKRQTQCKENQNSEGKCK
MSX2 (Homo sapiens, UniProt P35548 130-214), sequence (P35548 130-214): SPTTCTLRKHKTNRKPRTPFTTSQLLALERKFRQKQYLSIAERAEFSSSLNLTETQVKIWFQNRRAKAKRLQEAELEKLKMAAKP
ALX3 (Homo sapiens, UniProt O95076 139-225, N203Q), sequence (O95076 139-225 N203Q): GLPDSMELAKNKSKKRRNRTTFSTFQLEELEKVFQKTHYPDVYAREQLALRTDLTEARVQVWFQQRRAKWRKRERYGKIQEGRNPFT
HOXD13 (Homo sapiens, UniProt P35453 263-343), sequence (P35453 263-343): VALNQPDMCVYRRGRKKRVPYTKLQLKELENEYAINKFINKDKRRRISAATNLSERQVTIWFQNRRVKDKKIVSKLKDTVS
MSX2 (Homo sapiens, UniProt P35548 130-214, R199I), sequence (P35548 130-214 R199I): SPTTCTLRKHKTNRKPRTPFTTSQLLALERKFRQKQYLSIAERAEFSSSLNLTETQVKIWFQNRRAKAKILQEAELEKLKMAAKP
HOXD13 (Homo sapiens, UniProt P35453 263-343, T313A), sequence (P35453 263-343 T313A): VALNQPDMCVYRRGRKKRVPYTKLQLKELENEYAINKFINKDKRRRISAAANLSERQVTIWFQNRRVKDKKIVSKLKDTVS
ALX3 (Homo sapiens, UniProt O95076 139-225), sequence (O95076 139-225): as the sequence (O95076 139-225 N203Q) above, with Q65N counted along it
ALX3 (Homo sapiens, UniProt O95076 139-225, L168Q), sequence (O95076 139-225 L168Q): as the sequence (O95076 139-225 N203Q) above, with L30Q, Q65N counted along it
ALX3 (Homo sapiens, UniProt O95076 139-225, L168V), sequence (O95076 139-225 L168V): as the sequence (O95076 139-225 N203Q) above, with L30V, Q65N counted along it
HOXA2 (Homo sapiens, UniProt O43364 129-215, Y150S), sequence (O43364 129-215 Y150S): as the sequence (O43364 129-215 R185T) above, with Y22S, T57R counted along it
HOXA2 (Homo sapiens, UniProt O43364 129-215), sequence (O43364 129-215): as the sequence (O43364 129-215 R185T) above, with T57R counted along it
HOXB6 (Homo sapiens, UniProt P17509 132-218, K202E), sequence (P17509 132-218 K202E): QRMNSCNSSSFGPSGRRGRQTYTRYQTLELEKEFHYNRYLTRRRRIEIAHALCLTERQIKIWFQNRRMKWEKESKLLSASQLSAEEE
HOXB6 (Homo sapiens, UniProt P17509 132-218), sequence (P17509 132-218): as the sequence (P17509 132-218 K202E) above, with E71K counted along it
HOXA2 (Homo sapiens, UniProt O43364 129-215, R185K), sequence (O43364 129-215 R185K): as the sequence (O43364 129-215 R185T) above, with T57K counted along it
MSX2 (Homo sapiens, UniProt P35548 130-214, F161Y), sequence (P35548 130-214 F161Y): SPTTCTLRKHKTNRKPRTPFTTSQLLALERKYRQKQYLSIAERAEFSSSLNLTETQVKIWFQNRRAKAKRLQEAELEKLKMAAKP
PRRX1 (Homo sapiens, UniProt P54821 80-166), sequence (P54821 80-166): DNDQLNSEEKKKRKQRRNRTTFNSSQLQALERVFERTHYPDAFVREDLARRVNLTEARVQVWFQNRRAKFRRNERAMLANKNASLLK
HOXD13 (Homo sapiens, UniProt P35453 263-343, T313R), sequence (P35453 263-343 T313R): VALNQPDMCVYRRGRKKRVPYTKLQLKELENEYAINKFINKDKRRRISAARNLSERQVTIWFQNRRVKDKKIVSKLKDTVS
PRRX1 (Homo sapiens, UniProt P54821 80-166, F113S), sequence (P54821 80-166 F113S): as the sequence (P54821 80-166) above, with F34S counted along it
ALX3 (Homo sapiens, UniProt O95076 139-225, N203S), sequence (O95076 139-225 N203S): as the sequence (O95076 139-225 N203Q) above, with Q65S counted along it

Turning to CCCGGGCC, the binding signal with NKX2-4 [1] is 9.16 upbm affinity estimate (log intensity, higher = more binding, comparable within an allelic series); in the assay with NKX2-4 [2], 8.94 upbm affinity estimate (log intensity, higher = more binding, comparable within an allelic series); with PAX4 [3], 9.02 upbm affinity estimate (log intensity, higher = more binding, comparable within an allelic series); in the assay with PAX4 [4], 9.01 upbm affinity estimate (log intensity, higher = more binding, comparable within an allelic series); with NKX2-4 [5], 9.18 upbm affinity estimate (log intensity, higher = more binding, comparable within an allelic series); with HOXB6 [6] it was 8.77 upbm affinity estimate (log intensity, higher = more binding, comparable within an allelic series). Besides, the binding signal was 7.21 upbm affinity estimate (log intensity, higher = more binding, comparable within an allelic series) in the assay with HOXA2 [7]; 7.64 upbm affinity estimate (log intensity, higher = more binding, comparable within an allelic series) with ALX3 [8]; 9.07 upbm affinity estimate (log intensity, higher = more binding, comparable within an allelic series) with PAX4 [9]; 10.1 upbm affinity estimate (log intensity, higher = more binding, comparable within an allelic series) with HOXA2 [10]; 8.94 upbm affinity estimate (log intensity, higher = more binding, comparable within an allelic series) with PAX4 [11]; 7.66 upbm affinity estimate (log intensity, higher = more binding, comparable within an allelic series) in the assay with ALX3 [12]. Also, the binding signal in the assay with NKX2-4 [13] was 9.15 upbm affinity estimate (log intensity, higher = more binding, comparable within an allelic series); with PAX4 [14], 8.97 upbm affinity estimate (log intensity, higher = more binding, comparable within an allelic series); with PROP1 [15], 6.58 upbm affinity estimate (log intensity, higher = more binding, comparable within an allelic series); in the assay with PROP1 [16], 6.56 upbm affinity estimate (log intensity, higher = more binding, comparable within an allelic series); with ALX3 [17], 7.63 upbm affinity estimate (log intensity, higher = more binding, comparable within an allelic series); with ALX3 [18] it was 7.64 upbm affinity estimate (log intensity, higher = more binding, comparable within an allelic series). Also, the binding signal with PROP1 [19] is 6.14 upbm affinity estimate (log intensity, higher = more binding, comparable within an allelic series); with PAX4 [20] it was 9.08 upbm affinity estimate (log intensity, higher = more binding, comparable within an allelic series); with HOXA2 [21] it was 10.2 upbm affinity estimate (log intensity, higher = more binding, comparable within an allelic series); with ALX3 [22] it was 7.61 upbm affinity estimate (log intensity, higher = more binding, comparable within an allelic series); in the assay with HOXA2 [23] it was 7.08 upbm affinity estimate (log intensity, higher = more binding, comparable within an allelic series); in the assay with HOXB6 [24] it was 8.77 upbm affinity estimate (log intensity, higher = more binding, comparable within an allelic series).
For CGGTCGTA, the binding signal with NKX2-4 [1] is 9.63 upbm affinity estimate (log intensity, higher = more binding, comparable within an allelic series); with NKX2-4 [2], 9.64 upbm affinity estimate (log intensity, higher = more binding, comparable within an allelic series); with NKX2-4 [5], 9.66 upbm affinity estimate (log intensity, higher = more binding, comparable within an allelic series); in the assay with NKX2-4 [13], 9.81 upbm affinity estimate (log intensity, higher = more binding, comparable within an allelic series).
For CCCGCCTC, the binding signal with NKX2-4 [1] is 9.39 upbm affinity estimate (log intensity, higher = more binding, comparable within an allelic series); with NKX2-4 [2], 9.25 upbm affinity estimate (log intensity, higher = more binding, comparable within an allelic series); in the assay with PRRX1 [25], 9.33 upbm affinity estimate (log intensity, higher = more binding, comparable within an allelic series); in the assay with NKX2-4 [5] it was 9.39 upbm affinity estimate (log intensity, higher = more binding, comparable within an allelic series); with NKX2-4 [13], 9.31 upbm affinity estimate (log intensity, higher = more binding, comparable within an allelic series); in the assay with PRRX1 [26] it was 8.99 upbm affinity estimate (log intensity, higher = more binding, comparable within an allelic series).
Consider CTATTAAC, for which the binding signal is 11.7 upbm affinity estimate (log intensity, higher = more binding, comparable within an allelic series) with NKX2-4 [1]; 11.8 upbm affinity estimate (log intensity, higher = more binding, comparable within an allelic series) in the assay with NKX2-4 [2]; 11.6 upbm affinity estimate (log intensity, higher = more binding, comparable within an allelic series) with NKX2-4 [5]; 10.8 upbm affinity estimate (log intensity, higher = more binding, comparable within an allelic series) with HOXD13 [27]; 12 upbm affinity estimate (log intensity, higher = more binding, comparable within an allelic series) with HOXD13 [28]; 11.8 upbm affinity estimate (log intensity, higher = more binding, comparable within an allelic series) in the assay with NKX2-4 [13]. In the assay with HOXD13 [29], the binding signal was 11.8 upbm affinity estimate (log intensity, higher = more binding, comparable within an allelic series).
As to CCCTCATA, the binding signal with NKX2-4 [1] is 11.6 upbm affinity estimate (log intensity, higher = more binding, comparable within an allelic series); with NKX2-4 [2], 11.8 upbm affinity estimate (log intensity, higher = more binding, comparable within an allelic series); with NKX2-4 [5], 11.5 upbm affinity estimate (log intensity, higher = more binding, comparable within an allelic series).
With ACTCAAGT, the binding signal with NKX2-4 [1] is 12.4 upbm affinity estimate (log intensity, higher = more binding, comparable within an allelic series); with NKX2-4 [2], 12.9 upbm affinity estimate (log intensity, higher = more binding, comparable within an allelic series); in the assay with NKX2-4 [5] it was 12.3 upbm affinity estimate (log intensity, higher = more binding, comparable within an allelic series); with NKX2-6 [30] it was 11.4 upbm affinity estimate (log intensity, higher = more binding, comparable within an allelic series); with NKX2-4 [13] it was 12.9 upbm affinity estimate (log intensity, higher = more binding, comparable within an allelic series).
Turning to AGAAGCCG, the binding signal in the assay with NKX2-4 [1] is 9.64 upbm affinity estimate (log intensity, higher = more binding, comparable within an allelic series); with NKX2-4 [2] it was 9.7 upbm affinity estimate (log intensity, higher = more binding, comparable within an allelic series); with NKX2-4 [5] it was 9.69 upbm affinity estimate (log intensity, higher = more binding, comparable within an allelic series); with NKX2-6 [31], 9.29 upbm affinity estimate (log intensity, higher = more binding, comparable within an allelic series); in the assay with NKX2-4 [13] it was 9.62 upbm affinity estimate (log intensity, higher = more binding, comparable within an allelic series); in the assay with NKX2-6 [32] it was 9.27 upbm affinity estimate (log intensity, higher = more binding, comparable within an allelic series).
In the case of GACTGAGC, the binding signal in the assay with NKX2-4 [1] was 9.79 upbm affinity estimate (log intensity, higher = more binding, comparable within an allelic series); with NKX2-4 [2], 9.84 upbm affinity estimate (log intensity, higher = more binding, comparable within an allelic series); with NKX2-4 [5] it was 9.65 upbm affinity estimate (log intensity, higher = more binding, comparable within an allelic series); with MSX2 [33], 9.57 upbm affinity estimate (log intensity, higher = more binding, comparable within an allelic series); in the assay with MSX2 [34] it was 9.48 upbm affinity estimate (log intensity, higher = more binding, comparable within an allelic series); in the assay with NKX2-4 [13], 9.92 upbm affinity estimate (log intensity, higher = more binding, comparable within an allelic series). The binding signal with PROP1 [15] is 6.86 upbm affinity estimate (log intensity, higher = more binding, comparable within an allelic series); in the assay with PROP1 [16], 6.74 upbm affinity estimate (log intensity, higher = more binding, comparable within an allelic series); with PROP1 [19], 6.66 upbm affinity estimate (log intensity, higher = more binding, comparable within an allelic series); with MSX2 [35] it was 9.49 upbm affinity estimate (log intensity, higher = more binding, comparable within an allelic series).
Turning to TCCGGACA, the binding signal was 9.56 upbm affinity estimate (log intensity, higher = more binding, comparable within an allelic series) in the assay with NKX2-4 [1]; 9.6 upbm affinity estimate (log intensity, higher = more binding, comparable within an allelic series) with NKX2-4 [2]; 9.6 upbm affinity estimate (log intensity, higher = more binding, comparable within an allelic series) with NKX2-4 [5]; 9.66 upbm affinity estimate (log intensity, higher = more binding, comparable within an allelic series) with NKX2-4 [13].
As for CCCACTCA, the binding signal was 12.4 upbm affinity estimate (log intensity, higher = more binding, comparable within an allelic series) with NKX2-4 [1]; 12.7 upbm affinity estimate (log intensity, higher = more binding, comparable within an allelic series) in the assay with NKX2-4 [2]; 12.2 upbm affinity estimate (log intensity, higher = more binding, comparable within an allelic series) in the assay with NKX2-4 [5]; 11.3 upbm affinity estimate (log intensity, higher = more binding, comparable within an allelic series) with NKX2-6 [30]; 12.6 upbm affinity estimate (log intensity, higher = more binding, comparable within an allelic series) with NKX2-4 [13].
